Source: PubChem (National Center for Advancing Translational Sciences (NCATS))
DRD3 agonist = qHTS of D3 Dopamine Receptor Agonist: qHTS; max activation, %; D3R DiscoveRx beta-arrestin cells, luminescence, 90 min; 410,000 tested, 0.58% active; D(3) dopamine receptor (Homo sapiens), P35462; in the data active = max activation above about 30%; also: 0% is about no effect
Target sequence (P35462 whole entry, looked up): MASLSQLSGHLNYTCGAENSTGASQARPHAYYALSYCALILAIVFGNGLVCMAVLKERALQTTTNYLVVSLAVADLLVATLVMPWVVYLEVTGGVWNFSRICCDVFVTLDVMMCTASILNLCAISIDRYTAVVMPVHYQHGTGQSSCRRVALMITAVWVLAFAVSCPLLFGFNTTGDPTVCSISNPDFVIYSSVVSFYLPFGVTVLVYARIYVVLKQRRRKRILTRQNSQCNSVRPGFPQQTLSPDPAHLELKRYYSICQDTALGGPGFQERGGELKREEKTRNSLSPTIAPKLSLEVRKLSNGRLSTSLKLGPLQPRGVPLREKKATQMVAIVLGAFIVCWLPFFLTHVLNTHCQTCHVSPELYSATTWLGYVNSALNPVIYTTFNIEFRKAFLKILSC
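Cells at 1500/well, incubated overnight, then treated with pinned compounds (dopamine as control) for 90 min at 37 degrees C. DiscoveRx reagent added for 30 - 60 minutes at room temperature; luminescence read.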
ClpP mod = qHTS Assay for Activators of ClpP | ATP-dependent Clp protease proteolytic subunit (Bacillus subtilis (strain 168)), P80244 | 340,000 tested, 1.9% active | Potency, µM (highest dose often 57.5 µM), inactives show top-dose activity change, negative = active | purified B. subtilis ClpP, FRET peptide cleavage, 20 min; active = well fitted falling curve with a large enough effect; inconclusive = small, poorly fitted or top-dose-only effect; inactive = no such curve, though single readings can be large or run the other way; also: potency is read from the fitted curve at half-maximal effect; the source files actives as falling curves though it sought activators and does not explain the sign; nearly all actives have a fitted effect of over 65% in size
Target sequence (P80244 whole entry, looked up): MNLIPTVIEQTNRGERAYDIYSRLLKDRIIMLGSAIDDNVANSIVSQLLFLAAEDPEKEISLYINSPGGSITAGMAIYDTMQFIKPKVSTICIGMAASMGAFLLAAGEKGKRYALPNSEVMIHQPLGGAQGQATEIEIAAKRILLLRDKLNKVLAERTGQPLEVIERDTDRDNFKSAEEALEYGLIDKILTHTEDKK
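Purified B. subtilis ClpP, 10 microg/mL final in Tris/HCl pH8 with KCl, BSA, glycerol and Tween-20, cleaved an Abz/nitrotyrosine-quenched decapeptide. Fluorescence (ex 320, em 430) was read at 0 and 20 min at room temperature. Delta was normalized to 5.8 microM ADEP and DMSO/no-enzyme controls.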
IL1B secr inh = qHTS for Inhibitors of Inflammasome Signaling: IL-1-beta AlphaLISA Primary Screen; THP-1 LPS/ATP IL-1B secretion, AlphaLISA, 16 h; hits give low values; activity change, % at 57.5 µM; 360,000 tested, 4.7% active; in the data active = activity change below about -50%; inconclusive = mostly about -30% to -49%; also: % is scaled to controls: 0 for no effect and ±100 for the full control effect
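THP-1 cells pretreated 1 hr with compounds (up to 57.5 uM final), then stimulated with LPS (250 ng/mL final) plus ATP (1.25 mM final); secreted IL-1B measured by AlphaLISA after 16 hr, decreased signal indicating inhibition.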
DRD3 antagonist = qHTS of D3 Dopamine Receptor Antagonist: qHTS; D(3) dopamine receptor (Homo sapiens), P35462; D3R cells, DiscoveRx beta-arrestin luminescence, antagonist mode; hits give low values; max response, negative = inhibition, %; 360,000 tested, 2.5% active; AID 652054, 2013; in the data active = max response below about -50%; inconclusive = no clear call, values can overlap the other calls; also: % is scaled to controls: 0 for no effect and ±100 for the full control effect
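Cells expressing the human receptor were seeded at 1500 cells/well, incubated overnight at 37 degrees C in 5% CO2, then exposed to library compounds with dopamine controls for 90 minutes at 37 degrees C before luminescent detection.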
DT40 TDP1 CPT = qHTS for Inhibitors of human tyrosyl-DNA phosphodiesterase 1 (TDP1): qHTS in cells in presence of CPT; 420,000 tested, 12% active; chicken DT40 Tdp1-/-;hTDP1 cells + 20 nM CPT, ATP luminescence, 48 h; Potency, µM (doses to about 46.2 µM), for the others: at the highest dose activity change, negative = growth inhibition, usual class: inhibitors; also: potency is read from the fitted curve at half-maximal effect; % is scaled to controls: 0 for no effect and ±100 for the full control effect; nearly all actives have a fitted effect of over 55% in size
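Cell growth measured by CellTiter-Glo luminescence after a minimum 48 h, 37 C compound exposure with 20 nM CPT in Tdp1-knockout DT40 cells stably expressing hTDP1, seeded 400/well; qHTS titration format.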
TDP1 cell noCPT = qHTS for Inhibitors of human tyrosyl-DNA phosphodiesterase 1 (TDP1): qHTS in cells in absence of CPT | 420,000 tested, 15% active | DT40 Tdp1-/- hTDP1 cells, no CPT, ATP luminescence, 48 h | Potency, µM (series often up to 46.2 µM), for inactives: at the top dose activity change, negative = growth inhibition, most hits filed as inhibitors; also: potency is read from the fitted curve at half-maximal effect; % is scaled to controls: 0 for no effect and ±100 for the full control effect; nearly all actives have a fitted effect of over 55% in size
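Readout: luminescence from CellTiter-Glo after 30 min in the dark at RT. Cells: DT40 Tdp1-/- with stable hTDP1, 400/well. Exposure: compounds alone, ≥48 hr, 37 °C.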
The depositor's hits bear a star; ? = inconclusive; · = not tested or not shown; [ ] = dose if it differs, or a comment. Hits are enriched below; roughly 21% of the tested compounds scored in any of these assays. Unless noted, calls follow the shape of the dose curve; as a rule, active = well fitted inhibition curve with a large enough effect; inconclusive = small, poorly fitted or top-dose-only effect; inactive = flat fitted curve, though single readings scatter.

SMILES	DRD3 agonist	ClpP mod	IL1B secr inh	DRD3 antagonist	DT40 TDP1 CPT	TDP1 cell noCPT
Cc1cccc(Nc2nc(-c3ccncc3)cs2)c1	4.0	-1.6%	-29.0	0.3	?	?
Cc1[nH]c2ccccc2c1/C=C/c1nc2ccccc2c(=O)n1CCO	1.9	5.2%	-84.3*	14.8	6.51µM*	4.61µM*
C[C@@H]1CCC[C@@]2(O[C@H](CCO)C[C@H](O)[C@H]2O)O1	-22.6	0.0%	36.6	-12.5	?	-27.2%
O=C(Cc1ccccc1)N(Cc1cccnc1)c1nc2ccc(F)cc2s1	-17.1	0.2%	·	·	?	-6.6%
CC(C)=CCC/C(C)=C/CNC(=O)C[C@H]1C[C@H](C(=O)N2CCOCC2)[C@@]2(CCC3CCCC3)c3[nH]c4cc(CCC(=O)N(C)C)ccc4c3CCN2C1=O	-56.7	-0.8%	?	?	5.8µM*	6.51µM*
Cc1nn2c3c(cnc2c1-c1ccc(Cl)cc1)C(=O)CC(c1ccco1)C3 (stereo unspecified)	0.1	-4.4%	-7.6	-51.6*	?	-12.1%
Cn1c(/C=C/c2cccc(Br)c2)nc2ccccc2c1=O	-5.5	·	3.8	5.8	29.1µM*	?
CC(C)N=C1NN=C(c2ccc(Cl)c(Cl)c2)CS1	-5.5	·	-73.8*	-15.7	?	?
Cn1c(=O)c2sccc2n2c(CCCC(=O)Nc3ccc(Oc4ccccc4)cc3)nnc12	4.6	-4.9%	·	·	?	16.4µM*
Fc1ccc(NCc2cccn2-c2nnc(N3CCOCC3)s2)cc1	3.4	1.5%	·	·	-17.8%	-26.7%
C#C[C@]1(O)CC[C@H]2[C@@H]3CCC4=C(CCC(=O)C4)[C@H]3CC[C@@]21C	2.0	0.5%	-5.3	12.6	?	7.18µM*
CCN(CC)S(=O)(=O)c1ccc2oc(C(=O)NC3CC3)c(C)c2c1	-5.0	·	24.3	0.9	-21.7%	10.3µM*
Cc1ccc(NC(=O)CSc2nc(-c3ccc(F)cc3)nc3c2Cc2c(CO)cnc(C)c2O3)cc1C	7.5	-3.0%	·	·	-0.7%	-27.0%
O=C(Nc1nc(-c2cccs2)cs1)c1ccc(S(=O)(=O)N2CCCC2)cc1	11.1	-15.7%	-72.5*	15.0	?	?
O=C(O)[C@H](O)[C@@H](O)[C@H](O[C@@H]1O[C@H](CO)[C@H](O)[C@H](O)[C@H]1O)[C@H](O)CO	-4.5	·	·	·	-0.7%[21.1 µM]	2.8%[21.1 µM]
Cc1cc(=O)[nH]c(=O)n1Cc1ccccc1	-1.2	·	22.2	-10.4	9.3%	6.7%
Cc1cc(Cl)c(S(=O)(=O)Nc2ccon2)cc1OCC(=O)NC1CCCCC1	6.6	0.9%	0.0	4.6	-5.4%	4.7%
CCCN(Cc1cc2cccc(C)c2[nH]c1=O)C(=O)c1cccc(OC)c1	6.3	-26.0%	-8.7	24.5	?	16.4µM*
O=C(NCc1ccc(F)cc1)C1CCN(S(=O)(=O)N2CCCC2)CC1	1.1	-1.7%	0.5	19.3	?	16.4µM*
CC1=C(CO)C(=O)OC([C@@H](C)C2CC[C@H]3C4C[C@H]5O[C@]56[C@@H](O)C=CC(=O)[C@]6(C)C4CC[C@]23C)C1 (stereo partly specified)	-67.4	-3.6%	-106.6*	-135.6*	1.46µM*	1.3µM*
CCN(CC(=O)NCc1cccs1)C(=O)/C=C/c1cc(Br)ccc1OC(F)F	-5.2	-2.5%	-3.0	?	?	?
CCc1ccccc1NC(=O)Cn1c(=O)n(Cc2ccco2)c(=O)c2ccccc21	-5.1	-12.5%	·	·	-27.7%	-21.8%
Cc1cccc(NC(=O)C2CCN(c3ncnc4c3nc3n4CCCCC3)CC2)n1	1.0	-1.6%	52.4	15.0	?	-28.7%
COc1ccc(CC(=O)NNc2ncnc3c2cnn3Cc2ccccc2)cc1OC	-9.6	-0.5%	42.3	-5.6	4.2%	6.3%
CCN(Cc1ccc(OC)c(F)c1)C(=O)/C=C/c1ccc(S(=O)(=O)N2CCOCC2)cc1	-2.4	-0.5%	-11.6	-11.3	?	23.1µM*
SMILES	DRD3 agonist	ClpP mod	IL1B secr inh	DRD3 antagonist	DT40 TDP1 CPT	TDP1 cell noCPT
COc1cccc(CNC(=O)CCC2CCCN(C(=O)c3cccc(Cl)c3)C2)c1 (stereo unspecified)	41.8*	-1.6%	-4.7	-1.0	?	?
COc1ccccc1/C=C/C=N/N1CCN(Cc2ccccc2)CC1	3.3	-1.2%	-2.5	-5.0	12.1%	-28.3%
CCOC(=O)C1Nc2ccc(Br)cc2C2C=CCC12 (stereo unspecified)	-6.7	·	-11.6	3.8	?	20.6µM*
CCOC(=O)C1C(=O)C=C(c2cccs2)CC1c1ccccc1 (stereo unspecified)	1.4	1.6%	-11.0	21.3	?	16.4µM*
Cc1ccc(OCC(=O)N2N=C(c3cccnc3)CC2(O)C(F)(F)F)cc1C (stereo unspecified)	-1.9	-2.6%	-6.4	14.5	16.4µM*	?
COCc1cc(CN2CCN(CCc3ccccc3)C(CCO)C2)ccc1OC (stereo unspecified)	-9.9	-4.9%	2.4	-11.8	1.2%	?
Cc1noc(C)c1CSCC(=O)Nc1ccc(S(=O)(=O)C(F)F)cc1	2.9	·	-3.0	0.9	-12.6%	-28.3%
CCn1c(=O)c2sccc2n2c(CCC(=O)Nc3ccc(C(C)C)cc3)nnc12	1.7	-1.1%	·	·	?	23.1µM*
Nc1c(-c2nc(-c3ccccc3)cs2)c2ccccn2c1C(=O)c1ccc2c(c1)OCO2	-14.0	-2.3%	·	·	18.4µM*	6.51µM*
COc1ccc2[nH]c(=O)c(CN(C)C(=O)c3ccncc3)cc2c1	8.6	?	-5.6	-11.8	-6.3%	-3.2%
CC(=O)c1ccc(NS(=O)(=O)c2cc3c(cc2C)N(C)CCO3)cc1	5.6	-1.1%	38.2	12.3	10.3µM*	?
COC(=O)c1c(-c2cccnc2)csc1NC(=O)c1cc(C)on1	2.4	-2.3%	-7.1	28.2	?	16.4µM*
O=S(=O)(NC1CC1)c1ccc(S(=O)(=O)N2CCN3CCCC3C2)cc1 (stereo unspecified)	-22.3	-1.2%	8.9	?	-0.6%	-5.8%
CC(=O)c1ccc(CCCc2ccc(C(C)=O)cc2)cc1	2.9	·	?	?	?	?
CC(NC(=O)Cc1ccccc1)C(c1ccccc1)N1CCOCC1 (stereo unspecified)	5.3	·	-64.2*	5.8	-15.2%	-16.2%
